IL-1B inflam inh – inflammasome signaling inhibition, IL-1 beta readout. THP-1 LPS/ATP IL-1B secretion, AlphaLISA, 16 h; stronger effect = lower value. activity change, % at 57.5 µM. actives 4.7% (n = 360,000). AID 743279; in the data active = activity change below about -50%; inconclusive = mostly about -30% to -49%
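Secreted IL-1B measured by AlphaLISA bead assay after 16 h compound exposure of THP-1 cells; compounds (final up to 57.5 uM) added 1 h before LPS (250 ng/mL) and ATP (1.25 mM) stimulation; lower signal means less secretion.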
ELG1 repair inh – ELG1-dependent DNA repair inhibition | HEK293T ELG1-luciferase reporter, luminescence, 16 h; DNA damage induced by 5-fluorouridine | Potency, µM (series often up to 46.1 µM), inactives show top-dose activity change, negative = inhibition, hits mostly inhibitors | actives 2.3% (n = 330,000) | AID 504467; note: potency is the fitted concentration of half-maximal effect; nearly all actives have a fitted effect of over 55% in size
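Luminescence from the luciferase reporter, measured 30 min after ONE-Glo reagent at room temperature, was the read-out. Beforehand, 2,000 cells per well were exposed for 16 hr at 37 °C to 5-fluorouridine together with compound or vehicle.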
Gal4-VP16 FLuc – counter-screen for ROR gamma inhibitors: Gal4-VP16 reporter | Drosophila S2 Gal4-VP16 UAS-luciferase, luminescence, 20 h | Potency, µM (titrated, usually from 53.6 µM), inactives show top-dose activity, negative = inhibition, most hits filed as inhibitors | actives 3.5% (n = 310,000) | AID 2546;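 note: Gal4-VP16 expression switched on by copper sulfate through the metallothionein promoter; potency is the fitted concentration of half-maximal effect; nearly all actives have a fitted effect of over 50% in size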
RORgamma inh – blocks mouse ROR gamma transcriptional activity; Drosophila S2 Gal4-RORgamma UAS-luciferase reporter, 20 h; P51450; actives 5.4% (n = 310,000); Potency, µM (series often up to 53.6 µM), without a hit: at the top dose activity change, negative = inhibition, most hits filed as inhibitors; note: potency is the fitted concentration of half-maximal effect; nearly all actives have a fitted effect of over 60% in size
Target sequence (P51450 whole entry, looked up, the tested form may be a part): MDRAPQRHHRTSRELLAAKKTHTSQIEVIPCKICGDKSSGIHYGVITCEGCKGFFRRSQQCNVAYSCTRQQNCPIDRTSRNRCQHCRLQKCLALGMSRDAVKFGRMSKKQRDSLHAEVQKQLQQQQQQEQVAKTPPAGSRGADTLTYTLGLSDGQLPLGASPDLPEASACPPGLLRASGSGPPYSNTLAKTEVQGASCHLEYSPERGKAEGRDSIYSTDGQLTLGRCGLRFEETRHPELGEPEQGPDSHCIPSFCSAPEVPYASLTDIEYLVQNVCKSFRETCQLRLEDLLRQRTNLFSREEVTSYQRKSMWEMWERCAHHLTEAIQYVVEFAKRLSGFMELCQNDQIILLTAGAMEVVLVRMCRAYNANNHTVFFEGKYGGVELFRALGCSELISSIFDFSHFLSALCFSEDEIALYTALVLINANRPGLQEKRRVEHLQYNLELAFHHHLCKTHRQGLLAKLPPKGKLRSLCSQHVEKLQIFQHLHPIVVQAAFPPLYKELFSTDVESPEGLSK
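Luminescence from a UAS-regulated Photinus luciferase reporter in stably transfected Drosophila Schneider cells is measured; decreased signal marks ROR gamma inhibition. Fusion expression is induced by 700 uM copper sulfate for 20 hr.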
TDP1 cell CPT – DT40-hTDP1 cell growth loss with CPT; chicken DT40 Tdp1-/-;hTDP1 cells + 20 nM CPT, ATP luminescence, 48 h; actives 12% (n = 420,000); Potency, µM (doses to about 46.2 µM), for inactives: top-dose activity change, negative = growth inhibition, usual class: inhibitors; AID 686979; note: potency is the fitted concentration of half-maximal effect; nearly all actives have a fitted effect of over 55% in size
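Chicken DT40 Tdp1-/- cells stably complemented with human TDP1 were seeded at 400 cells/well in medium containing 20 nM camptothecin, exposed to pin-transferred compounds, and grown at 37 °C for at least 48 hr. Viability was read as ATP luminescence.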
TDP1 cell noCPT – qHTS for Inhibitors of human tyrosyl-DNA phosphodiesterase 1 (TDP1): qHTS in cells in absence of CPT; DT40 Tdp1-/- hTDP1 cells, no CPT, ATP luminescence, 48 h; AID 686978, 2013; actives 15% (n = 420,000); Potency, µM (doses to about 46.2 µM), without a hit: top-dose activity change, negative = growth inhibition, usual class: inhibitors; note: potency is the fitted concentration of half-maximal effect; nearly all actives have a fitted effect of over 55% in size
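Seeded 400 DT40-hTDP1 cells/well (vehicle DMSO, no 20 nM CPT); pinned compounds; ≥48 hr at 37 °C; CellTiter-Glo luminescence as viability measure.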
Numbers without * were called inactive; ? = inconclusive; . = no result shown; ! = not confirmed by another sample. The list is not random: actives were taken first. Their share in the collection is about 21%. Unless noted, calls come from the whole dose curve; as a rule, active = well fitted curve in the direction sought with a large enough effect; inconclusive = small, poorly fitted or top-dose-only effect, or another doubt; inactive = no such curve, though single readings can be large; an effect the other way counts as inactive or inconclusive. % is set by controls: 0 for no effect and ±100 for the full control effect.

SMILES	IL-1B inflam inh	ELG1 repair inh	Gal4-VP16 FLuc	RORgamma inh	TDP1 cell CPT	TDP1 cell noCPT
COc1ccc(C2CC(=O)c3c(O)cc(O[C@H]4OC(COC5OC(C)C(O)C(O)[C@@H]5O)C(O)C(O)C4O)cc3O2)cc1O (stereo not given in full)	.	.	2%	-12%	15%	1%
Cc1ccc(S(=O)(=O)N2CCOC2CNC(=O)C(=O)NCCc2c[nH]c3ccccc23)cc1 (stereo not given)	11	?	-7%	40%	?	?
Cc1ccc(C)c(OCCCC(C)(C)C(=O)O)c1	0	-6%	20µM*!	-5%	-8%	-26%
COc1ccc(C2CC(=O)c3cc(-c4nc(-c5cccc([N+](=O)[O-])c5)cs4)c(=O)n(-c4ccc(C)c(C)c4)c3C2)cc1 (stereo not given)	.	.	.	.	10%	0%
CCNC(=S)Nc1cc(C)ccn1	-16	?	5.6µM*	2.5µM*	10%	8%
COc1ccc(/C=c2\s/c(=C/C(=O)c3ccc(C)cc3)[nH]c2=O)c(OC)c1	-21	3%	-79%	?	-21%	?
CC1CCCC(C)N1C(=O)COC(=O)c1nn(C)c(=O)c2ccccc12 (stereo not given)	22	6%	0%	2%	15%	0%
CCCCCC(=O)Nc1nc(C)c(-c2csc(Nc3cc(Cl)ccc3C)n2)s1	6	-10%	4%	-3%	?	18µM*
COC(=O)COc1ccc(S(=O)(=O)N2CCCCCC2)cc1	19	16%	0%	-5%	7%	-5%
O=C(Cn1cnc2c(nc3n2CCCCC3)c1=O)Nc1ccc(F)cc1	.	.	.	.	-6%	-3%
Cc1nccn1Cc1ccccc1	-17	5%	1%	?	9%	-2%
CSc1ncnc2c1ncn2CCCN1CCN(Cc2cccc3ccccc23)CC1	?	.	.	.	?	23µM*
COC(=O)CC1C(=O)NCCN1C(=S)NC(=O)CCc1ccccc1 (stereo not given)	25	7%	-19%	-11%	-9%	-6%
O=S(=O)(c1cccc(-c2n[nH]c(=S)n2C2CCCC2)c1)N1CCOCC1	50	?	-8%	?	-11%	?
CC(C)C(=O)N1CCC2(CC1)Oc1ccc(Cl)cc1C(=O)C21CC(c2ccccc2)=NO1 (stereo not given)	?	?	-7%	-9%	?	?
Cn1c(-c2ccc(S(=O)(=O)N3CCCC3)cc2)csc1=Nc1ccc(Cl)c(Cl)c1	.	.	.	.	9.2µM*	4.1µM*
NC(=O)CSc1nnc(-c2cccc(S(=O)(=O)N3CCOCC3)c2)n1C1CCCCCC1	0	6%	-6%	-14%	5.8µM*	7.3µM*
CCc1nc2ccc(C(=O)NCc3cccs3)cn2c1N(CC)Cc1cccc(Br)c1	-54*	.	.	.	21µM*	12µM*
COc1cc(/C=N\NS(=O)(=O)c2ccccc2)cc(OC)c1OC	19	9%	5%	-2%	-4%	-16%
COc1ccc(Cl)cc1NC(=O)CNCc1cccs1	11	-10%	-8%	5%	-9%	?
COc1ccccc1NC(=O)CN(C)S(=O)(=O)c1cccc2cccnc12	-19	-1%	-11%	-30%	36%	18µM*
CCC(C)NC(=O)C1CCN(C(=O)c2cc3sccc3n2Cc2ccc(Cl)cc2)CC1 (stereo not given)	.	.	.	.	3.7µM*	2.1µM*
COc1ccc2c(c1)NC(=O)CC(c1ccccc1)=N2	-3	?	0%	12%	-27%	?

Bioassay records deposited in PubChem BioAssay by National Center for Advancing Translational Sciences (NCATS).
